# Hits are enriched below; roughly 6.3% of the tested compounds scored in any of these assays.
# tim10-1 inh = tim10-1 yeast growth inhibition; S. cerevisiae tim10-1 ts strain growth, BacTiter-Glo, 24 h; inhibition, % at 20 µM; actives 2.2% (n = 330,000);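 active means inhibition of at least 40%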;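 further: mutant grown at 25 °C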
# Mdm2-MdmX inh = disrupts the human Mdm2-MdmX interaction; O15151+Q00987; SaOS-2 split-luciferase Mdm2/MdmX complementation, luminescence; AID 485346; inhibition, % at 8 µM; actives 3% (n = 330,000);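 active means inhibition of at least 50% at 8 µM in the primary screen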
# tim23-1 inh = tim23-1 yeast growth inhibition. actives 1.3% (n = 330,000). AID 463212. S. cerevisiae tim23-1 growth, BacTiter-Glo luminescence, 24 h. inhibition, % at 20 µM;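 active means growth inhibition of the mutant yeast at or above 50%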;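 further: temperature-sensitive mutant grown at 25 °C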
# TIM10 inh = inhibits growth of TIM10 yeast strain; S. cerevisiae TIM10 strain growth, BacTiter-Glo luminescence, 24 h; inhibition, % at 10 µM; actives 1.4% (n = 330,000); AID 463195;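 active means inhibition of 40% or more at the single tested concentration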;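 further: wild-type TIM10 isogenic control strain grown at permissive 25 °C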
# MPTP block = permeability transition pore inhibition; isolated mouse mitochondria, Ca2+ swelling absorbance, 30 min; inhibition, % at 10 µM; actives 1.4% (n = 360,000); AID 602449;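 active means inhibition of 50% or more, scaled per plate between neutral and stimulator controls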
# tim10 confirm = TIM10 yeast growth inhibition, confirmed | shares compounds with TIM10 inh | S. cerevisiae tim10 strain growth, BacTiter-Glo luminescence, 24 h | inhibition, % at 10 µM | actives 63% (n = 4,600) | AID 463215;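 active means inhibition of yeast growth at or above a set limit in either of two replicates at 10 µM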; further: this counterscreen used the strain with wild-type TIM10
# Hits are given with their value; 0 = inactive; - = no result given.
SMILES,tim10-1 inh,Mdm2-MdmX inh,tim23-1 inh,TIM10 inh,MPTP block,tim10 confirm
Cc1[nH]n(S(=O)(=O)Cc2ccccc2)c(=O)c1N=Nc1ccccc1Cl,0,0,0,41,0,0
O=C(N/N=C/c1cccs1)c1ccc2ccccc2c1,0,0,0,46.5,0,0
Cc1ccccc1NCC(=O)N/N=C/c1c[nH]c2ccccc12,0,0,0,46.7,0,0
O=C1C=CC(=O)N1CCCCCCCCCCN1C(=O)C=CC1=O,-,-,-,-,0,-
CCOC(=O)C1(C)CCN1C(=O)c1ccc(Cl)nc1 (stereo unspecified),-,-,-,-,0,-
Cn1c(NCCOc2ccccc2Cl)nc2cc(-c3ccc(F)cc3)sc2c1=O,-,-,-,-,0,-
CC(O)(c1ccc(F)c(F)c1)c1nc(-c2cc(F)cc(F)c2)cs1 (stereo unspecified),-,-,-,-,0,-
COc1ccccc1OCc1ccc(C(=O)NCc2cccnc2)o1,0,0,0,0,0,-
CCOC(=O)Cc1csc(NC(=O)c2ccc3c(c2)OCO3)n1,0,0,0,43,0,0
CCOc1ccc(S(=O)(=O)N2CCCCC2)cc1NC(=O)CN1C(=O)NC(CC)(c2ccccc2)C1=O (stereo unspecified),0,0,0,0,0,-
Cc1ccc(NC(=S)N/N=C2/CCCCc3ccccc32)cc1,0,0,0,45.0,0,38.0
Cc1ccc(NC(=O)c2n[nH]c(=O)c3ccccc23)cc1S(=O)(=O)N1CCOCC1,0,0,0,0,0,-
COc1nnc(-c2ccc(N3CCOCC3)c(NC(=O)c3ccccc3)c2)c2ccccc12,0,0,0,40,0,0
O=C(/C=C/c1ccccc1Cl)NCCc1ccccc1,0,0,0,49,0,46
CCc1nc2ccc(C(=O)NCCN3CCOCC3)cn2c1N(CC)CCOC,-,-,-,-,0,-
Cc1cc(OCCSc2nnc(-c3cccs3)n2C)ccc1Cl,0,0,0,0,0,-
CCOC(=O)c1ccc(N2C(=O)CC(N(C)CCc3ccc(OC)c(OC)c3)C2=O)cc1 (stereo unspecified),0,0,0,43.3,0,45.8
O=C1NC[C@@H](CCCCN2CCN(CCc3ccccc3)C(=O)C2=O)N(CC2CCCCC2)C1=O,-,-,-,-,0,-
CC1=CC(=O)C(C(C)C)=C/C1=N/OC(=O)c1cccc([N+](=O)[O-])c1,0,0,0,43,0,32
CCCC(=O)N1CCC1(C)C(=O)NS(=O)(=O)c1ccccc1 (stereo unspecified),-,-,-,-,0,-
Cc1cccc(C(O)c2ncc(-c3ccccc3)[nH]2)c1C (stereo unspecified),-,-,-,-,0,-
O=C(Nc1ccccn1)c1ccc2c(=O)n3c(nc2c1)CCCCC3,0,0,0,51,0,35
CC1(C(=O)NCCC(F)(F)F)Cc2c(-c3ccccc3)ccnc2O1 (stereo unspecified),-,-,-,-,0,-
NC(=O)c1cccc2c1-c1ccccc1/C2=N/NC(N)=S,0,0,0,0,0,-
COc1ccc(/C=C/C(=O)NCCCc2ccccc2)cc1,0,0,0,0,0,-
SMILES,tim10-1 inh,Mdm2-MdmX inh,tim23-1 inh,TIM10 inh,MPTP block,tim10 confirm
C=CC[C@H](CC(=O)N(CCO)Cc1ccccc1)C(=O)N[C@H](COC(=O)[C@@H](CC=C)Cc1ccc(F)cc1)C(C)(C)C,0,0,0,0,0,-
NC(=O)NC(=O)COC(=O)c1ccc(Cl)c(S(=O)(=O)N(Cc2ccccc2)c2ccc(Cl)cc2)c1,0,0,0,0,0,-
Cc1c(Br)cccc1NC(=O)C1(C)CCN1Cc1ccccc1OC(F)F (stereo unspecified),-,-,-,-,0,-
C/C(=N\NC(=S)NCc1ccccc1)c1ccc2ccccc2c1,0,0,0,54,0,0
Cc1ccc(CSc2nnc(-c3ccncc3)n2N)cc1,0,0,0,41.9,0,0
CCOC(=O)Cc1csc(NC(=S)NC(=O)c2ccccc2Br)n1,0,0,0,42,0,0
CN(Cc1ccccc1)C(=O)CCS(=O)(=O)c1ccc2c(c1)n(C)c(=O)c(=O)n2C,0,0,0,40.4,0,0
CC(=O)Nc1ccc(C(=O)N/N=C/c2cc(Br)cc(Br)c2O)cc1,0,0,0,51.5,0,31.1
COc1ccc(CNC(=S)N/N=C(\C)c2ccc(OC)cc2)cc1,0,0,0,44,0,44
Cc1ccc(C)c(C(O)c2ncc(-c3ccccc3)[nH]2)c1 (stereo unspecified),-,-,-,-,0,-
O=C(Nc1cccc(S(=O)(=O)C(F)(F)F)c1)[C@@H]1O[C@H](CO)[C@@H](O)[C@H]1O,-,-,-,-,0,-
CC(CCc1ccc(O)cc1)NC(c1ccccc1)c1ccc(Cl)cc1 (stereo unspecified),0,0,0,0,0,-
S=C(NCCc1ccccn1)Nc1ccc(Cl)c(Cl)c1,0,0,0,0,0,-
COc1ccc(C(=O)Nc2ccc3c(c2)nc2n3CCSC2)cc1,0,0,0,50.9,0,41.5
COc1ccccc1C(=O)N/N=C/c1ccc2c(c1)OCO2,0,0,0,0,0,-
COc1ccccc1Cn1c(/C=C/c2ccccc2)nc2ccccc21,0,0,0,42,0,0
CCc1ccccc1NC(=O)c1ccc([N+](=O)[O-])s1,0,0,0,50,0,43
COC(=O)c1ccc(NC(=O)c2ccc(NC(=O)c3ccco3)cc2)cc1,0,0,0,0,0,-
c1ccc(COc2ccc(-c3cc4nc(NCCCn5ccnc5)ccn4n3)cc2)cc1,-,-,-,-,0,-
C[n+]1c2n(c3ccccc31)N=C(c1ccc(Cl)cc1)CS2,0,0,0,41,0,44
C[C@@H](C(=O)Nc1ccc2c(c1)OCO2)n1c(=O)[nH]c2ccccc2c1=O,0,0,0,0,0,-
CCCCN(C=O)c1c(CC)nc2c(OCc3ccc(Cl)cc3)cccn12,-,-,-,-,0,-
COc1ccc(OC)c(NC(=O)CCNC(=O)N2CC(=O)Nc3ccccc32)c1,-,-,-,-,0,-
Cc1cc2nc(C)n3c4ccccc4nc3n2n1,0,0,0,58.7,0,44.9
CSc1ccc(C(=S)N2CCCC2)cc1,0,0,0,59,0,0
SMILES,tim10-1 inh,Mdm2-MdmX inh,tim23-1 inh,TIM10 inh,MPTP block,tim10 confirm
CCN(Cc1cc2ccccc2[nH]c1=O)C(=O)C1CCCCC1,0,0,0,0,0,-
COc1ccc(C2=NN(C(N)=S)C(c3ccccc3)C2)cc1 (stereo unspecified),0,0,0,41,0,0
COc1cccc(Nc2nc(C(N)Cc3ccc(Cl)cc3)cs2)n1 (stereo unspecified),-,-,-,-,0,-
CC1(C(=O)Nc2ccc(Cl)cc2)Cc2c(-c3cccc(C(F)(F)F)c3)ccnc2O1 (stereo unspecified),-,-,-,-,0,-
COCCOC(=O)C1=C(C)NC(=O)NC1c1cccc2ccccc12 (stereo unspecified),0,0,0,51,0,0
CCN(CC)C(=S)NC(=O)c1ccc(Cl)cc1Cl,0,0,0,0,0,-
Cc1cccc(C)c1NC(=O)C1c2ccccc2OCC(=O)N1Cc1cccnc1 (stereo unspecified),-,-,-,-,0,-
